PERK inh: inhibitors of human PERK kinase; AID 1416; 0.17% of 220,000 active; CHO PERK-DD fusion, SEAP luminescence translation reporter; inhibition, % at 5.6 µM; Q9NZJ5;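 active = inhibition above the mean inhibition of all tested compounds plus 3 SD, set separately per screening campaign, cut at about 2.9% in these data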;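 note: PERK kinase domain activated by AP20187 dimerizer at 100 nM; 0% = DMSO with dimerizer and 100% = rapamycin at 8.4 µM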
Target sequence (Q9NZJ5 whole entry, looked up, the tested form may be a part): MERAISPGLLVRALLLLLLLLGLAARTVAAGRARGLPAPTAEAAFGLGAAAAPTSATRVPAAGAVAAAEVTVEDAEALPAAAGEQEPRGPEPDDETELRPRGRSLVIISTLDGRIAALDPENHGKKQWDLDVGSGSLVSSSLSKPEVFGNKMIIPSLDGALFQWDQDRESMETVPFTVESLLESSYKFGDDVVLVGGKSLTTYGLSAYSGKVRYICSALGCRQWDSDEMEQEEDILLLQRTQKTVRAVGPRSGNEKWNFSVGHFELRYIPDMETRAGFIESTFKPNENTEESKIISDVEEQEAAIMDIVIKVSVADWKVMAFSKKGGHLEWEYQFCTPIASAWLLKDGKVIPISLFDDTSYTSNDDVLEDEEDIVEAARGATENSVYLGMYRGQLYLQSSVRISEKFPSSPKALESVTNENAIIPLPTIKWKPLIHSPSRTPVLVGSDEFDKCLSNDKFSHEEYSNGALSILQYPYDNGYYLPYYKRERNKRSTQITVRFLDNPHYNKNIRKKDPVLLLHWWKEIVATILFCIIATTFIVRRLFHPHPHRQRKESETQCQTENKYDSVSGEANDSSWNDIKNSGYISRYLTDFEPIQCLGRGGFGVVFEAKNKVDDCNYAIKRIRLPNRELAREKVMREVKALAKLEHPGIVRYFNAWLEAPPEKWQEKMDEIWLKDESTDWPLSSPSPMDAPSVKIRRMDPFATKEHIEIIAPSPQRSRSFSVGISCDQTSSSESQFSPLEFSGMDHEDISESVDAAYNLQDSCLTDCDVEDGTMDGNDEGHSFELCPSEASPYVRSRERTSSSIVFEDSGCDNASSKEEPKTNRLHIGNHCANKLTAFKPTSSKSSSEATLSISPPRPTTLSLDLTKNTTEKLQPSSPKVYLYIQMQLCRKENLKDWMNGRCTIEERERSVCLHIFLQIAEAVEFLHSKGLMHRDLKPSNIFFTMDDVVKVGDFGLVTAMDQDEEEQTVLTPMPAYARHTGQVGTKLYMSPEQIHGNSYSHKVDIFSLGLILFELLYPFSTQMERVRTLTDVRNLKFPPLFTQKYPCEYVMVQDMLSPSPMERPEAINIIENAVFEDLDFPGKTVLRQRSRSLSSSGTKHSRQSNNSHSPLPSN
eIF4E-4G inh: eIF4E/eIF4G interaction inhibition in translation initiation. 0.37% of 220,000 active. P63073+Q04637. AID 782. TR-FRET eIF4E-eIF4GI(517-606) binding, 2 h. inhibition, % at 21.7 µM;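 active = inhibition above about 30%, limit read from the data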;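 note: 0% = full FRET control wells and 100% = background wells lacking eIF4GI fragment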
Insulin prom inh: TRM-6 insulin promoter activity inhibition | TRM-6 cells (human fetal islet line), insulin promoter-eGFP reporter, imaging; reporter expression induced with tamoxifen | inhibition, % at 2 µM | 0.9% of 130,000 active | AID 1273;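 active = inhibition above the mean plus 3 SD, with well images judged a real hit on visual review, cut at about 60% in these data, passing the limit was not always enough; inconclusive = inhibition over the cutoff but images rejected on review; inactive = inhibition not above the cutoff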
Ins promoter up: MIN6 insulin promoter up-regulation; MIN6 insulin promoter-GFP reporter, high-content imaging; hits give high values; 0.3% of 190,000 active; z-score at 5 µM;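 active = z-score above 3 at 5 µM with at least 500 cells counted in the well; inconclusive = wells under 500 cells, flagged as cytotoxic or low count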
Autophagy HCS: modulators of autophagy; 0.98% of 190,000 active; calls only at 10 µM (by protocol); AID 463193; MEF GFP-LC3 puncta imaging; test concentration mostly 10 µM;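 active = percentage of spot-positive cells more than 3 SD above its plate mean, without a fluorescence outlier flag or 80% toxicity; inconclusive = no clear call, values can overlap the other calls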;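 note: spot-positive cell cutoff set from DMSO-treated cells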
An asterisk follows results filed as active; i = inactive; ? = inconclusive; . = not tested or not shown; + = active, no number; ! = not confirmed by another sample. Rows were chosen to be rich in hits. Some 2% of all compounds tested hit in one or more screens of this group.

SMILES	PERK inh	eIF4E-4G inh	Insulin prom inh	Ins promoter up	Autophagy HCS
COc1ccccc1C(=O)Nc1ccc(Cc2ccncc2)cc1	0	3	27	.	i
O=C(CSc1ncc(-c2ccccc2)n1C1CCCC1)N1CCc2ccccc21	0	1	-10	-0.01	i
CCOc1ccc(/C=N/NC(=O)CNC(=O)c2ccc(S(=O)(=O)N3CCOCC3)cc2)cc1	1	3	.	-0.47	i
Cc1ccc(C(=O)N2CCN(c3ccccc3F)CC2)cc1S(=O)(=O)N1CCOCC1	1	0	.	.	i
Nc1nc(-c2ccccn2)nc(N)c1Cc1ccccc1F	-1	-2	-7	-0.55	i
CCCCCCOc1ccc(-c2ccc(C#N)cn2)cc1	3.1*	3	-8	0.2	i
CCOc1ccc(CNC(=S)N/N=C/c2ccc(OC)c(OC)c2)cc1	1	5	12	-0.44	i
CCSc1nc2ccccc2[nH]1	1	-2	100*!	0.23	i
CCc1ccc(NC(=O)CN(c2ccccc2)S(=O)(=O)N(C)C)cc1	0	3	-60	-0.21	i
Cc1cc(C)nc(SCc2nnc(SCC(=O)O)n2-c2ccccc2)n1	0	-3	.	-0.08	i
CCc1nnc(NC(=O)CSc2nnc(-c3ccoc3C)n2-c2ccccc2)s1	0	-1	81*	.	i
Clc1cnc2nc(SC/C=C/c3ccccc3)[nH]c2c1	0	2	.	0.37	.
Cc1cccc(C)c1Nc1c(-c2ccc(N3CCOCC3)cc2)nc2ncccn12	1	0	38	0.49	i
Oc1c(C=Nc2cccc3cccnc23)sc2ccccc12	1	5	-207	2.7	+
Cc1ccccc1-n1nc(C(=O)c2cccs2)cc(-c2nc3ccccc3[nH]2)c1=N	-2	0	17	-0.31	+
O=C(NCCc1ccccc1)c1nc2c(nnn2Cc2ccccc2Cl)c(=O)[nH]1	2	1	-58	.	i
COc1ccc(-c2cc(C(F)F)n3ncc(C(=O)Nc4ccc(C(=O)N5CCOCC5)cc4)c3n2)cc1	0	-3	.	-0.87	+
CCN(CC)c1ccc(/C=N/Nc2nc3ccccc3[nH]2)cc1	-2	1	47	0.16	+
Cn1c(=O)c2c(nc(NC3CCCCC3)n2Cc2ccccc2)n(C)c1=O	0	3	.	0.15	i
CC(C)(C)NC(=O)NC(=O)COC(=O)c1ccc(OC(F)(F)F)cc1	0	2	.	-0.17	i
O=C(Cc1ncon1)Nc1ccc(F)c(F)c1F	3.6*	-1	.	-0.35	.
Cc1ccnc(N/C=C(\C#N)c2nc(-c3cccc(Br)c3)cs2)c1	1	-4	-12	.	+
COc1cccc(/C=N/Nc2ncnc(Cl)c2N)c1O	0	-2	26	?	i
Cc1ccc(S(=O)(=O)Cc2c(C)noc2C)cc1	1	-1	26	.	i
C=CCN1C(=O)/C(=C\C=C2\N(C)c3ccccc3C2(C)C)SC1=S	0	-1	i	.	+
SMILES	PERK inh	eIF4E-4G inh	Insulin prom inh	Ins promoter up	Autophagy HCS
Cc1n[nH]c(C)c1N1C(=O)c2cccc3c(N4CCCCCC4)ccc(c23)C1=O	-2	2	.	.	+
Cc1ccc(CNC(=O)C2CCCN(c3nn4c(=O)cc(C)nc4s3)C2)cc1 (centres undefined)	0	-7	.	0.06	i
O=C(Cn1c(NCCO)nc2ccccc21)NCCc1ccccc1	2	-1	-21	0.2	i
C=CCN1CCN(c2ccncc2S(=O)(=O)N2CCOCC2)CC1	0	4	5	0.1	i
Cc1ccc(NC(=O)Cn2nnc(-c3ccccc3NC(=O)c3cccs3)n2)cc1	0	-19	-14	0.1	+
COCCn1cnc2c1c(=O)n(CC(=O)OCC#N)c(=O)n2Cc1ccccc1	0	-2	-42	-0.73	i
COc1ccc(O)c(/C=C(\C#N)C(=O)Nc2cccnc2)c1	0	37*	.	0.08	i
O=[N+]([O-])c1ccc(N/N=C/c2sc(N3CCOCC3)nc2-c2ccccc2)c(S(=O)(=O)Nc2ccccc2Cl)c1	1	7	.	.	+
CCC(=O)Nc1ccc(C(=O)CSc2nc3ccccc3[nH]2)cc1	1	2	60*	.	i
C=CCNc1nc(NCc2ccccc2)c(C#N)c2c1CN(C)CC2	0	4	.	-0.93	i
CN(C)S(=O)(=O)Nc1ccccn1	2	55*	.	0.53	.
Cc1cc(N2CCCCC2)nc(NCc2ccccc2)n1	0	67*	-3	-0.51	i
CC(=O)Nc1ccc(Nc2cc(C)nc3c(-c4ccccc4)cnn23)cc1	-1	1	75*	-0.42	i
CCCN(CCC)CCCNC(=O)C1c2cc(OC)c(OC)cc2C(=O)N(C)C1c1cccnc1 (centres undefined)	1	-1	-53	0.38	i
Cc1ccc(S(=O)(=O)CCC(=O)NCc2ccccc2Cl)cc1	1	60*	-11	0	i
Cc1ccc(C)c(NC(=S)NCCN(C2CCCCC2)C2CCCC2)c1	0	97*	-53	0.24	i
COc1ccc(C(=O)OCC[N+]2(C)CCOCC2)cc1	0	31*	21	0.29	i
CCOC(=O)c1cnc2c(C(=O)OC)cccc2c1NCc1ccco1	-1	0	50	-0.84	i
CCNc1nc(NC(C)C)nc(OCC)n1	0	-7	72*	-0.32	i
Cc1cccc(-n2nc(C(=O)c3ccco3)cc(-c3nc4ccccc4[nH]3)c2=N)c1	0	9	30	-1.1	i
Cc1ccc(C(=O)N/N=C/c2ccc3c(c2)OCO3)o1	0	-1	-17	-0.39	i
CCSc1nnc(-c2ccccc2NC(C)=O)c(=O)[nH]1	1	8	71*	.	i
COc1ccc(OCCc2nnc(N)s2)cc1	0	4	-60	-0.62	i
C=CCSc1ncc(C(=O)OCC)c(N)n1	0	5	100*	0.22	i
CCOC(=O)CNC(=S)N1CCn2c(nc3ccccc32)C1	0	2	-21	.	i
SMILES	PERK inh	eIF4E-4G inh	Insulin prom inh	Ins promoter up	Autophagy HCS
CCOC(=O)C1=C(Cn2cnc3ccccc32)NC(=O)NC1c1ccc(OC)cc1 (centres undefined)	-1	3	53	-1.1	i
O=C(CNS(=O)(=O)c1c(Cl)cccc1Cl)OCC(=O)N1CCN(c2ccccc2)CC1	0	5	-41	-0.03	i
S=c1[nH]c(-c2ccccc2)cn1/N=C/c1cccnc1	-1	96*	.	0.53	.
CCOC(=O)C(=O)/C(=C\N(C)C)c1onc(-c2c(F)cccc2Cl)c1C(=O)OC	1	.	-3	-0.07	i
Cc1nn2c(N)c(C#N)cnc2c1-c1ccc(Cl)cc1	1	-8	11	1.2	i
CC(NC(=O)COc1ccccc1)C1COc2ccccc2O1 (centres undefined)	-1	.	11	.	i
O=C(O)CNc1ccccc1C(=O)O	3.0*	-3	.	-0.32	.

Screens as filed in PubChem.
